# GLD-1 RNA inh = GLD-1-TGE RNA interaction inhibition (C. elegans); purified GLD-1 + fluorescein TGE RNA, fluorescence polarization; inhibition, % at 5.96 µM; 320,000 tested, 0.44% active; AID 2280;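 active = percent inhibition above a per-plate cutoff, the plate mean of test compounds plus 3 SD, cut at about 30% in these data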;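 also: 0% = DMSO wells with GLD-1 and probe and 100% = wells lacking GLD-1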
# MEX-5 binding = C. elegans MEX-5 TCR-2 RNA binding activity; Q9XUB2; MEX-5/FITC-TCR2 RNA binding, fluorescence polarization; active compounds read low; activity score (negative = inhibition of binding), % at 10 µM; 300,000 tested, 0.38% active;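 active = inhibition past about -25% in most replicates, and total fluorescence under double the plate's negative control median, limit read from the data; inconclusive = replicates evenly split on the limit, or fluorescence at least double controls; inactive = too little inhibition in most replicates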;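 also: 0% = DMSO and -100% = 5 µM competing unlabeled TCR2 RNA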
# MCL1-BIM inh = MCL1-BIM-BH3 interaction inhibition (human) | 320,000 tested, 0.68% active | Q07820 | inhibition, % at 10.9 µM | GST-MCL1 / FITC-Bim-BH3 fluorescence polarization | AID 2057;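 active = inhibition above the mean inhibition of all tested compounds plus 3 SD, set per campaign, cut at about 40% in these data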;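 also: 0% = DMSO wells and 100% = unlabeled Bim-BH3 peptide control; higher means more loss of mP so more displacement of Bim peptide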
# Target sequence (Q07820 whole entry, looked up): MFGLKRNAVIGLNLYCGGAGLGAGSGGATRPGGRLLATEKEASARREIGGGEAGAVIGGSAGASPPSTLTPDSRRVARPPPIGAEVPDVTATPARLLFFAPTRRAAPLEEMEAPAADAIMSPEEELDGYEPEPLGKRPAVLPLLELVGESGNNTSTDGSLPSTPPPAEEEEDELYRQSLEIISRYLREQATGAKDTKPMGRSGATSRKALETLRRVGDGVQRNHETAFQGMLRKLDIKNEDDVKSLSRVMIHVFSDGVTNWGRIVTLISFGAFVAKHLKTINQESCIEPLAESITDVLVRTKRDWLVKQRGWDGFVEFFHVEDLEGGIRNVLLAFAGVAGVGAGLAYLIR
# EBV gp42 inh = inhibitors of Epstein-Barr virus glycoprotein 42 | Q1HVG2 | Fluorescence polarization binding assay, mP read-out | 220,000 tested, 0.42% active | inhibition, % (tested at 21.74 µM) | AID 1085; in the data active = inhibition above about 50%
# Target sequence (Q1HVG2 whole entry, looked up): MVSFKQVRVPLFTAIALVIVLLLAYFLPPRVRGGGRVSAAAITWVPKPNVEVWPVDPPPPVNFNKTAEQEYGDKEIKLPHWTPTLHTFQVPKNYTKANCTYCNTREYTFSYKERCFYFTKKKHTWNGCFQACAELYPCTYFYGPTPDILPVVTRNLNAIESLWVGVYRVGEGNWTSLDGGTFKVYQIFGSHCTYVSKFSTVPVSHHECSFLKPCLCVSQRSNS
# Bcl-xL primary = inhibitors of human Bcl-xL | GST-Bcl-xL / FITC-Bim BH3 peptide fluorescence polarization | AID 2129 | Q07817 | inhibition, % at 10.9 µM | 320,000 tested, 0.7% active;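 active = inhibition above the mean of all tested compounds plus 3 SD, cutoff set per campaign, cut at about 30% in these data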;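 also: 0% = DMSO wells and 100% = unlabeled Bim-BH3 peptide competitor; inhibitors lower millipolarization by displacing the labeled peptide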
# E coli Lon inh = inhibits E. coli Lon protease; inhibition, % at 7.94 µM; purified E. coli Lon protease, fluorescence polarization; 360,000 tested, 0.42% active; P0A9M0; in the data active = inhibition above about 13%, passing the limit was not always enough;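 also: 0% = enzyme with probe and DMSO and 100% = no enzyme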
# Bcl-xL conf = Bcl-xL (human) inhibition, MCL1 counter-screen confirmation | shares compounds with MCL1-BIM inh | GST-Bcl-xL / FITC-Bim BH3 peptide FP binding | inhibition, % at 10.9 µM | 1,700 tested, 54% active | AID 2166;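 active = inhibition above a cutoff equal to the mean inhibition of all tested compounds plus 3 SD, cut at about 30% in these data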;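 also: 0% = DMSO wells and 100% = unlabeled Bim BH3 control peptide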
# MCL1 BIM confirm = MCL1-BIM-BH3 interaction inhibition, confirmation. GST-MCL1 / FITC-Bim-BH3 fluorescence polarization. inhibition, % at 10.9 µM. 1,700 tested, 61% active. AID 2168. shares compounds with MCL1-BIM inh;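 active = inhibition above the average of all tested compounds plus 3 SD, cut at about 40% in these data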;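 also: 0% = DMSO wells and 100% = unlabeled Bim-BH3 control peptide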
# GLD1 RNA confirm = confirmation of C. elegans GLD-1 TGE RNA binding inhibitors | shares compounds with GLD-1 RNA inh | inhibition, % at 5.96 µM | GLD-1/FL-TGE RNA fluorescence polarization, biochemical | 550 tested, 10% active;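 active = average inhibition across triplicates above the hit cutoff set in the primary screen, cut at about 32% in these data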;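 also: 0% = GLD-1 with RNA probe and DMSO and 100% = wells lacking GLD-1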
# E coli Lon conf = confirmation of E. coli Lon protease inhibitors | shares compounds with E coli Lon inh | purified E. coli Lon, fluorescence polarization | inhibition, % at 7.94 µM | 1,400 tested, 31% active; in the data active = inhibition above about 16%;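 also: 0% = enzyme with probe and DMSO and 100% = no enzyme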
# An asterisk follows results filed as active; ? = inconclusive; . = not tested or not shown; + = active, no number. Sampled rows, rich in hits. Any-hit rate of the full collection: about 1.5%.
SMILES,GLD-1 RNA inh,MEX-5 binding,MCL1-BIM inh,EBV gp42 inh,Bcl-xL primary,E coli Lon inh,Bcl-xL conf,MCL1 BIM confirm,E coli Lon conf,others
N#CC1(C#N)C(c2ccccc2)OC23CCCCC2C1(C#N)C(=N)O3 (configuration not stated),102*,-49*,178*,-5,132*,30*,17,16,41*,
Cn1nc([N+](=O)[O-])c(C(C#N)c2nc3ccccc3n2C)c(Cl)c1=O (configuration not stated),51*,-28*,91*,80*,79*,22*,84*,90*,33*,
Clc1ccc(C2=CC(c3ccco3)n3ncnc3N2)cc1 (configuration not stated),141*,-91*,+,80*,189*,139*,51*,76*,75*,
CC(C)(C)c1nc(NCCO)c2nnn(Cc3ccccc3)c2n1,11,0,0,.,1,-8,.,.,.,
Nc1c(C(=O)NC2CC2)c2nc3ccccc3nc2n1-c1ccc2c(c1)OCO2,27,-7,61*,29,42*,19*,35*,42*,31*,
Cc1ccc(C(=O)NC(=S)NNS(=O)(=O)c2ccc(C)cc2)cc1,6,-2,1,-8,-2,20,.,.,.,
O=C(CC1Nc2ccccc2NC1=O)Nc1cc(Cl)cc(Cl)c1 (configuration not stated),1,?,1,21,-4,-8,.,.,.,
CNc1cccc2c1C(=O)c1ccccc1C2=O,46*,-11,92*,78*,82*,50*,84*,95*,41*,GLD1 RNA confirm=10
CC1CC1C(=O)OCC(=O)Nc1ccc(Cl)cn1 (configuration not stated),9,.,.,.,.,-8,.,.,.,
CCN(CC)C(=O)CSc1nnc2nnc3cc(OC)ccc3n12,120*,-77*,148*,124*,138*,132*,124*,159*,118*,
O=C(COc1cccnc1[N+](=O)[O-])Nc1ncc(Cl)cc1Cl,31,.,78*,.,64*,18*,61*,98*,-4,
O=[n+]1c2c(n([O-])c3cc(F)c(N4CCCC4)cc31)CCCC2,145*,?,+,101*,181*,114*,173*,+,111*,
Cc1nc2ccccc2n2c(O)c(CC(=O)O)cc12,137*,?,+,129*,+,148*,190*,+,119*,
Cc1ccc(NC(=O)CS(=O)CC(=O)Nc2ccccc2-c2ccc(C)o2)cc1 (configuration not stated),66*,1,88*,.,72*,114*,10,9,0,GLD1 RNA confirm=6
CC(=O)Nc1ccc(S(=O)(=O)Nc2nc3ccccc3nc2Sc2nncn2C)cc1,37*,-18,78*,44,78*,19*,41*,47*,14,
O=C1c2ccccc2C(=O)c2c1cccc2N(CCO)CCO,46*,-42*,65*,.,72*,27*,58*,77*,20*,GLD1 RNA confirm=50*
CC(C)n1c(=O)c2ccccc2n1C(=O)c1ccccc1,.,.,.,.,.,0,.,.,.,
CCc1[nH]nc2c1C1(CCN(C(=O)c3ccccc3)CC1)C(C#N)=C(N)O2,-4,-2,-1,-19,2,-1,.,.,.,
Cc1cccc(NC(=O)CSc2nnc(-c3ccco3)c(-c3ccco3)n2)c1C,3,-14,41*,32,25,89*,98*,141*,2,
Cc1ccc(C(=O)N/C(=C/c2ccco2)C(=O)Nc2cccc(C(=O)O)c2)cc1,19,-1,11,.,16,.,.,.,.,
O=C1C(Cl)=C(N2CCN(Cc3ccccc3)CC2)C(=O)N1Cc1ccccc1,34*,-4,56*,-3,57*,36*,7,4,0,GLD1 RNA confirm=7
COc1ccc(C(=O)NC(C)Cc2c[nH]c3ccccc23)cc1 (configuration not stated),.,.,.,.,.,2,.,.,.,
O=C(CN1C(=O)NC2(CCCCC2)C1=O)N1CCN(c2ncccn2)CC1,-2,.,2,.,6,3,.,.,.,
Cc1ccc(C)c(N2CC(C(=O)OCC(=O)Nc3cc(C)on3)CC2=O)c1 (configuration not stated),-1,-3,7,.,9,2,.,.,.,
Cc1nn(C)c(C)c1N1C(=O)c2cccc3c(N)ccc(c23)C1=O,+,.,+,169*,+,+,+,+,+,
SMILES,GLD-1 RNA inh,MEX-5 binding,MCL1-BIM inh,EBV gp42 inh,Bcl-xL primary,E coli Lon inh,Bcl-xL conf,MCL1 BIM confirm,E coli Lon conf,others
N#Cc1c(N)nc2c3c(sc(=N)c2c1N)NC(=O)CC3c1c(F)cccc1Cl (configuration not stated),5,-1,18,4,18,-14,.,.,.,
COc1ccccc1N1C(=O)c2cccc3c(N(C)CCO)ccc(c23)C1=O,172*,4,+,.,183*,176*,128*,152*,76*,
O=C(Nc1cccc2ccccc12)c1ccc2sc([C@H]3C[C@H](O)[C@@H](CO)O3)nc2c1,.,.,.,.,.,-4,.,.,.,
CN(Cc1ccc(Br)cc1)CC(O)COc1cccc(Br)c1 (configuration not stated),4,-3,1,.,2,-2,.,.,.,
CCOC(=O)c1ccccc1NS(=O)(=O)c1ccc(OCC)cc1,14,0,-6,-9,3,-9,.,.,.,
Cc1ccc(N2CC(NC(=O)C(=O)c3c[nH]c4ccccc34)CC2=O)cc1C (configuration not stated),0,-3,-1,.,5,-11,.,.,.,
Cc1cc(=O)oc2c(CN3CCC(C)CC3)c(O)c(Cl)cc12,119*,-40*,142*,72*,105*,25*,80*,113*,39*,
Cn1c(CC(=O)Nc2ccccc2F)nnc1SCC(=O)Nc1ccccc1Br,1,-1,3,.,-1,0,.,.,.,
Cc1nn(C)c(=O)n1-c1ccccc1,-5,-3,-8,-16,4,-1,.,.,.,
CCN1C(=O)/C(=C2/C=Cc3cc(C)ccc3N2CC)N(C)C1=S,-2,-2,9,-18,-6,4,.,.,.,
O=[n+]1c2c(n([O-])c3cc(F)c(N4CCCC4)cc31)CCC2,161*,?,+,.,191*,151*,186*,+,190*,
Cc1oc2c(O)c(O)ccc2c(=O)c1-c1ccc(Cl)cc1,1,-1,43*,.,25,16*,58*,81*,13,

# Compound activity: PubChem, several laboratories
